According to PubChem BioAssay AID1159580 (chemical genetic matrix, 2015):
“And” between values parts separate entries of the source, which are not always exact repeats. Equal entries are not always repeated. Screen size: about 5,500 compounds; about 2,000 (36%) were called active. Inconclusive results (about 18%) are left out. Rule as the data show it: active = normalized growth mostly below about 0.91 (no sharp cut-off); inconclusive = no clear call, values can overlap the other calls; inactive = mostly above about 0.92. Some of the results follow.

Assay: chemical genetic growth profiling, strain panel (AID 1159580);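 also: tested at 20 µM; growth read once vehicle control cultures reached saturation at 30 °C; 1 = growth at the plate median or of vehicle wells; lower values mean less growth of the strain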
Conditions: S. cerevisiae deletion strains, growth OD

Measured: normalized growth

Cc1ccc(C(C)C)cc2c(C)ccc1-2
inactive: locus YAL013W, strain DEP1, hits give low values 1 | locus YAL021C, strain ccr4, hits give low values 1 | locus YAL026C, strain drs2, hits give low values 1.02 | locus YAL030W, strain snc1, hits give low values 1 | locus YBL061C, strain skt5, hits give low values 1 | locus YBR009C, strain hhf1, hits give low values 0.999 | locus YBR021W, strain FUR4, hits give low values 1.01 | locus YBR023C, strain chs3, hits give low values 1 | locus YBR171W, strain sec66, hits give low values 1.02 | locus YBR229C, strain ROT2, hits give low values 1 | locus YBR231C, strain swc5, hits give low values 1 | locus YBR279W, strain paf1, hits give low values 1.01 | locus YCL011C, strain gbp2, hits give low values 1.01 | locus YCL016C, strain dcc1, hits give low values 0.985 | locus YCL029C, strain bik1, hits give low values 1.03 | locus YCL061C, strain MRC1, hits give low values 1.01 | locus YCL069W, strain vba3, hits give low values 0.996 | locus YCR088W, strain abp1, hits give low values 1.01 | locus YDL005C, strain med2, hits give low values 1.01 | locus YDL035C, strain GPR1, hits give low values 1 | locus YDL040C, strain nat1, hits give low values 0.99 | locus YDL074C, strain BRE1, hits give low values 0.944 | locus YDL101C, strain DUN1, hits give low values 0.991 | locus YDL134C, strain PPH21, hits give low values 0.984 | locus YDL185W, strain tfp1, hits give low values 1.02 | locus YDL192W, strain arf1, hits give low values 1.02 | locus YDR001C, strain nth1, hits give low values 1 | locus YDR069C, strain doa4, hits give low values 1 | locus YDR101C, strain arx1, hits give low values 1.02 | locus YDR137W, strain rgp1, hits give low values 0.978 | locus YDR159W, strain sac3, hits give low values 1.05 | locus YDR162C, strain NBP2, hits give low values 1 | locus YDR195W, strain ref2 0.975 | locus YDR297W, strain sur2, hits give low values 1 | locus YDR318W, strain mcm21, hits give low values 1.01 | locus YDR334W, strain swr1, hits give low values 1 | locus YDR335W, strain msn5, hits give low values 0.997 | locus YDR388W, hits give low values 1.03 | locus YDR392W, strain spt3, hits give low values 0.906 | locus YDR502C, strain sam2, hits give low values 1 | locus YEL003W, strain gim4, hits give low values 0.998 | locus YEL037C, strain rad23, hits give low values 1 | locus YEL061C, strain CIN8 (second series), hits give low values 1 | locus YEL061C, strain CIN8, hits give low values 0.998 | locus YER015W, strain faa2, hits give low values 1 | locus YER016W, strain bim1, hits give low values 1 | locus YER110C, hits give low values 1.04 | locus YER111C, strain swi4, hits give low values 1.01 | locus YER155C, strain BEM2 (second series), hits give low values 0.998 | locus YER155C, strain BEM2, hits give low values 1.01 | locus YER167W, strain BCK2, hits give low values 0.988 | locus YFR010W, strain ubp6, hits give low values 1.01 | locus YGL078C, strain dbp3, hits give low values 1.02 | locus YGL086W, strain mad1, hits give low values 0.994 | locus YGL167C, strain pmr1, hits give low values 1.01 | locus YGL173C, strain kem1, hits give low values 1.01 | locus YGL227W, strain vid30, hits give low values 1.01 | locus YGL240W, strain doc1, hits give low values 1.01 | locus YGL248W, strain PDE1, hits give low values 1 | locus YGL253W, strain hxk2, hits give low values 1.03 | locus YGR078C, strain PAC10, hits give low values 0.948 | locus YGR135W, strain pre9, hits give low values 1.03 | locus YGR252W, strain gcn5, hits give low values 1.02 | locus YHR013C, strain ard1, hits give low values 1.02 | locus YHR027C, strain rpn1, hits give low values 1 | locus YHR030C, strain SLT2, hits give low values 1 and 0.968 | locus YHR079C, strain IRE1 (second series), hits give low values 1.02 | locus YHR079C, strain IRE1, hits give low values 0.977 | locus YHR094C, strain hxt1, hits give low values 1.02 | locus YHR129C, strain ARP1, hits give low values 1 | locus YHR142W, strain chs7, hits give low values 1.02 | locus YHR200W, strain rpn10, hits give low values 1.02 | locus YIL066C, strain RNR3, hits give low values 0.986 | locus YIL073C, strain SPO22, hits give low values 1.09 | locus YIL125W, strain kgd1, hits give low values 1.01 | locus YIR030C, strain dcg1, hits give low values 1.02 | locus YJL092W, strain hpr5, hits give low values 1 | locus YJL095W, strain BCK1 (second series), hits give low values 1 | locus YJL095W, strain BCK1, hits give low values 0.972 and 1.03 | locus YJL115W, strain asf1, hits give low values 0.992 | locus YJL129C, strain trk1, hits give low values 1.01 | locus YJL134W, strain LCB3, hits give low values 1 | locus YJL154C, strain vps35, hits give low values 0.999 | locus YJL164C, strain tpk1, hits give low values 0.991 | locus YJL166W, strain qcr8, hits give low values 0.994 | locus YJL168C, strain set2, hits give low values 1.02 | locus YJL187C, strain SWE1 (second series), hits give low values 0.995 | locus YJL187C, strain SWE1, hits give low values 1.01
